# Source: PubChem BioAssay (Tox21)
# Where “and” joins values, the source holds several entries; their conditions need not be identical. Identical values can stand only once. Records with an inconclusive call do not appear. Where a call stands in place of a potency, no number is given. Calls of active or inactive are those of the source. The call rests on the fitted dose curve; in most records, active means well fitted cell-killing curve with a large enough effect in the repeat runs; inconclusive means weak or mixed curves; inactive means flat fitted curve, though single readings scatter.
# Assay: qHTS RealTime-Glo MT Cell Viability Assay in HepG2 cells - 32 hour (AID 1224877); further: nearly all actives have a fitted effect of over 55% in size
# Details: RealTime-Glo luminescence; series mostly up to 76.8 µM
# Source text: U.S. Tox21 Program National Center for Advancing Translational Sciences [NCATS] NIH Chemical Genomics Center [NCGC] U.S. Environmental Protection Agency [EPA] National Institutes of Environmental Health Sciences [NIEHS] National Toxicology Program [NTP] U.S. Food and Drug Administration [FDA] Tox21 Assay Overview: Measure of cell viability is critical in the cell-base assay. Analysis of cell viability is necessary for the characterization of cell responses to cytotoxic drugs and environmental stress. A RealTime-Glo MT Cell Viability Assay to monitor cell viability in real time of continues cell culture during 40 hours of compound treatment was used to screen Tox21 10K library compounds in HepG2 cells. The RealTime-Glo MT Cell Viability Assay is a nonlytic, homogeneous, bioluminescent method to measure cell viability in real time using a simple, plate-based method. The assay involves adding NanoLuc luciferase and a cell-permeant prosubstrate to cells in culture. Viable cells reduce the proprietary prosubstrate to generate a substrate for NanoLuc luciferase. This substrate diffuses from cells into the surrounding culture medium, where it is rapidly used by the NanoLuc Enzyme to produce a luminescent signal. The signal correlates with the number of viable cells, making the assay well suited for cytotoxicity studies.
# Tox21 Assay Protocol Summary: The mixture of HepG2 cell suspension and reagents were dispensed at 600cells/6 ul/well in 1536-well tissue culture treated black solid bottom plates using a Multidrop dispenser. After the assay plates were incubated at a 37 C/5% CO2 incubator for 5 hours, 23 nL of compounds dissolved in DMSO, positive and negative controls was transferred to the assay plate by a pintool work station. The plates were incubated at 37 C for 40 hours. The luminescence intensity were measured at 0h, 8h, 16h, 24h, 32h and 40h time points using ViewLux plate reader during compound treatment.
# Potency means the concentration at half of the fitted maximal effect.
row,SMILES,Potency
1,CCCCCCCCCC(=O)N(C)C,inactive
2,CSc1c(Cl)c(Cl)c(Cl)c(Cl)c1Cl,inactive
3,O=C1NC2CCCCN2C12CCN(CCCN1c3ccccc3CCc3ccc(Cl)cc31)CC2 (stereo not given),23.9 µM (active)
4,COC(=O)[C@]1(C)CCC[C@@]2(C)[C@H]1CC=C1C=C(C(C)C)CC[C@@H]12,inactive
5,C=CC(=O)OCCC#N,inactive
6,COC(=O)CC(C)CCC=C(C)C (stereo not given),inactive
7,CC(C)C(=O)OCc1ccccc1,inactive
8,CCc1ccc(C)nc1,inactive
9,CCN(CC)CCOc1ccc(C(O)(Cc2ccc(Cl)cc2)c2ccc(C)cc2)cc1 (stereo not given),19 µM (active)
10,CCC1(c2cnc[nH]2)Cc2ccccc2C1,inactive
11,CCc1ccc(O)c(C(C)(C)C)c1,inactive
12,Cc1cnccn1,inactive
13,O=C(c1ccccc1)c1cc(Cl)ccc1O,inactive
14,CCC(C)C(=O)OC (stereo not given),inactive
15,CCNc1nc(NC(C)CC)nc(OC)n1 (stereo not given),inactive
16,CCCCCCCCCCCCCC[n+]1ccccc1,12.3 µM (active)
17,Brc1ccccc1-c1ccccc1,inactive
18,Oc1cc2ccccc2cc1O,inactive
19,OCCCc1cccnc1,inactive
20,COc1ccccc1OCCNCC(O)COc1cccc2[nH]c3ccccc3c12 (stereo not given),23.9 µM (active)

row,SMILES,Potency
1,CC(CN(C)C)CN1c2ccccc2CCc2ccccc21 (stereo not given),inactive
2,CCCCCCCCCCCCOC(=O)c1cc(O)c(O)c(O)c1,54.7 µM (active) and 49 µM (active)
3,CCO[Si](CCCSSSSCCC[Si](OCC)(OCC)OCC)(OCC)OCC,inactive
4,COc1cccc(CCc2ccccc2OCC(CN(C)C)OC(=O)CCC(=O)O)c1 (stereo not given),inactive
5,CC(=O)C=O,inactive
6,CCCCCCCC/C=C/CCCOC(C)=O,inactive
7,CCCCCCCC(OC)OC,inactive
8,CC(=O)Nc1ccc(O)cc1,inactive
9,Cc1cc(=O)[nH]c(=O)[nH]1,inactive
10,CC(C)c1ccccc1N,inactive
11,C/C=C/C=N/NC(=O)c1ccncc1,inactive
12,CCCCCCS,inactive
13,CCCCCCCCCCCCCOP(=O)(O)O,inactive
14,CCCCN(C)C,inactive
15,CCCC(C)CCC(C)=O (stereo not given),inactive
16,c1cc[nH]c1,inactive
17,COCC(=O)O[C@]1(CCN(C)CCCc2nc3ccccc3[nH]2)CCc2cc(F)ccc2[C@@H]1C(C)C,13.4 µM (active)
18,OCCCCl,inactive
19,OCCC(O)CO (stereo not given),inactive
20,O=C(O)CC(=O)O,inactive
